The list is not random: actives were taken first. Their share in the collection is about 17%.
TDP1 cell CPT = DT40-hTDP1 cell growth loss with CPT. chicken DT40 Tdp1-/-;hTDP1 cells + 20 nM CPT, ATP luminescence, 48 h. Potency, µM (highest dose often 46.2 µM), usual class: inhibitors. AID 686979. hit rate 12% among 420,000; also: nearly all actives have a fitted effect of over 55% in size
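Chicken DT40 Tdp1-/- cells stably complemented with human TDP1 were seeded at 400 cells/well in medium containing 20 nM camptothecin, exposed to pin-transferred compounds, and grown at 37 °C for at least 48 hr. Viability was read as ATP luminescence.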
HT1080 IDH1KD tx = toxicity to HT-1080 IDH1 knockdown cells (counter line) | HT-1080 IDH1 knockdown viability, ATP luminescence, 48 h | Potency, µM (highest dose often 46.1 µM), most hits filed as cytotoxic | hit rate 2% among 360,000
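Using the IDH1-knockdown HT-1080 line run in the same batch and compound series as the NT line, viability after 48 h at 37 °C was determined by CellTiter-Glo luminescence and expressed as % activity.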
TGFb SMAD3 inh = TGF-b pathway inhibition; HepG2 CAGA-GFP TGF-b/SMAD3 reporter, GFP fluorescence, 18 h; TGF-beta stimulated, 500 pg/mL final; Potency, µM (titrated, usually from 46.1 µM), actives largely listed as inhibitors; hit rate 1.2% among 410,000; AID 588855; also: nearly all actives have a fitted effect of over 65% in size
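HEPG2 CAGA-GFP reporter cells (1000/well, DMEM with 1% FBS) received compounds, then recombinant TGF-beta at 500 pg/mL final for 18 hours at 37 degrees C. Per-cell GFP summed per well was normalised to unstimulated and stimulated DMSO controls before curve fitting.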
HT1080NT lethal = kills 2HG-producing HT-1080-NT fibrosarcoma cells; HT-1080-NT fibrosarcoma viability, CellTiter-Glo ATP luminescence, 48 h; Potency, µM (titrated, usually from 46.1 µM), usual class: cytotoxic; hit rate 1.6% among 360,000; AID 686970;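 also: NT is the 2HG producing partner of a matched IDH1 knockdown line; nearly all actives have a fitted effect of over 55% in size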
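Fibrosarcoma NT cells, 750 per well in 5% FBS RPMI, were exposed to compound for 48 hours. Viability: CellTiter-Glo luminescence.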
TDP1 cell noCPT = qHTS for Inhibitors of human tyrosyl-DNA phosphodiesterase 1 (TDP1): qHTS in cells in absence of CPT; Potency, µM (titrated, usually from 46.2 µM), most hits filed as inhibitors; AID 686978, 2013; hit rate 15% among 420,000; DT40 Tdp1-/- hTDP1 cells, no CPT, ATP luminescence, 48 h; also: nearly all actives have a fitted effect of over 55% in size
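A cellular qHTS used chicken DT40 cells lacking endogenous Tdp1 but carrying stably transfected human TDP1. Compounds were applied without camptothecin, and cell growth kinetics were judged by ATP-dependent luminescence after ≥48 hr.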
HepG2 tox = counter-screen for TGF-b inhibitors: cytotoxicity in HepG2 cells; HepG2 CAGA-GFP viability, ATP luminescence, 18 h; Potency, µM (series often up to 46.1 µM), actives largely listed as cytotoxic; hit rate 0.76% among 410,000
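CellTiter-Glo luminescence gave cytotoxicity after 18 hours at 37 degrees C. The cells were HepG2 CAGA-GFP in 1% FBS DMEM, stimulated with 500 pg/mL TGF-beta after compound addition. %Activity was normalised to no-cell wells (complete cell-killing) and DMSO (no toxicity), and curves were fitted and classified.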
Large screens that a line does not name were inactive. Calls follow the shape of the dose curve; as a rule, active = well fitted curve in the direction sought with a large enough effect; inconclusive = small, poorly fitted or top-dose-only effect, or another doubt; inactive = no such curve, though single readings can be large; an effect the other way counts as inactive or inconclusive.

Cc1ccc(C)c(OCCC(=O)OCC(=O)NCc2ccc(F)cc2)c1	none
C[C@@H]1COC(=O)[C@@H](NC(=O)OCC2c3ccccc3-c3ccccc32)C/C=C\C[C@@H](CC(=O)N(CCO)Cc2ccccc2)C(=O)N1	TDP1 cell CPT 1.5µM, TDP1 cell noCPT 2.6µM
CSc1cccc(Nc2cc(C(=O)NC3CCCCC3)c3ccccc3n2)c1	TDP1 cell CPT inconclusive (no result: HT1080 IDH1KD tx, HT1080NT lethal)
Cc1noc(C)c1C(=O)N1CCC1(C)C(=O)NS(=O)(=O)c1cccc(F)c1 (stereo not drawn)	none
CCN(CC(=O)Nc1cc(OC)ccc1OC)Cc1nc2ccccc2c(=O)[nH]1	none
Cc1[nH]c2ccccc2c1C(=O)CSc1nc2cc(S(=O)(=O)N3CCCCC3)ccc2o1	TDP1 cell CPT 23µM, TDP1 cell noCPT 21µM
COc1ccc(NC(=O)C[C@H]2C(=O)N(c3ccc(OC)cc3)C[C@@H]2C)cc1	TDP1 cell noCPT inconclusive
Oc1ccc(/C=N/NC(=S)Nc2cccnc2)cc1O	none
Cn1cnc(S(=O)(=O)N2CCCCC2c2cc(C(=O)NCc3ccc(F)cc3)no2)c1 (stereo not drawn)	none
Cc1cc2nn(-c3cccc4ccccc34)nc2cc1NC(=O)c1cccs1	TDP1 cell CPT 23µM
Cc1ccc(NC(=S)/N=C(\N)Nc2nc(C)c3cc(C)c(C)cc3n2)cc1C	TDP1 cell CPT inconclusive, TDP1 cell noCPT inconclusive
COc1ccc(CCNC(=O)c2ccc([N+](=O)[O-])cc2)cc1	TDP1 cell CPT 23µM, TDP1 cell noCPT inconclusive
Nc1nc(CCl)nc(N(c2ccccc2)c2ccccc2)n1	TDP1 cell CPT inconclusive, HT1080 IDH1KD tx 2.9µM, TGFb SMAD3 inh inconclusive, HT1080NT lethal inconclusive, TDP1 cell noCPT inconclusive
Cc1noc(C)c1S(=O)(=O)Nc1ccc2c(c1)C(=O)N([C@H](C)CO)C[C@H](C)[C@@H](CN(C)C(=O)CCCN(C)C)OCCCC[C@@H](C)O2	none
O=C(CNC(=O)Cc1ccccc1)N=Nc1c(O)[nH]c2ccccc12	none
O=C1NC(c2ccccc2)=C(c2nc3ccccc3s2)C(c2ccc(O)cc2)N1 (stereo not drawn)	HT1080 IDH1KD tx 5.6µM, TGFb SMAD3 inh inconclusive, HT1080NT lethal 7.9µM, TDP1 cell noCPT inconclusive
CCOc1ccc(C(=O)NCCNC(=O)c2ccc(OCC)cc2)cc1	none
Cc1cccc(C)c1-n1nnnc1C(c1ccnc2ccccc12)N(CCC#N)Cc1ccccc1 (stereo not drawn)	TDP1 cell CPT 13µM, TDP1 cell noCPT 10µM (no result: TGFb SMAD3 inh, HepG2 tox)
CSc1sc(C(=O)NN)c2c1C(O)CCC2 (stereo not drawn)	TGFb SMAD3 inh inconclusive (no result: TDP1 cell CPT, HT1080 IDH1KD tx, HT1080NT lethal, TDP1 cell noCPT)
C[C@@H](c1ccccc1)N1C[C@@H](COCc2ccccc2)Oc2cc(N3CC[C@@H](N(C)C)C3)ccc2S1(=O)=O	TDP1 cell CPT inconclusive, HT1080 IDH1KD tx 23µM, HT1080NT lethal 18µM, TDP1 cell noCPT 15µM (no result: TGFb SMAD3 inh, HepG2 tox)
CN1CCN(CCOCCOc2ccc(Br)cc2Cl)CC1	TDP1 cell CPT inconclusive, TDP1 cell noCPT inconclusive
Cc1cc(OCC(=O)OCC(=O)NCc2ccc3c(c2)OCO3)ccc1Cl	none
C[C@@H]1CCCCO[C@@H](CN(C)S(=O)(=O)c2ccc(F)cc2)[C@@H](C)CN([C@H](C)CO)C(=O)c2cc(NC(=O)c3ccccc3)ccc2O1	TDP1 cell CPT inconclusive, TDP1 cell noCPT inconclusive
CC(C)(C)c1ccc(-n2ncc3c2CCCC3NC(=O)CN2CCOC2=O)cc1 (stereo not drawn)	TDP1 cell CPT 18µM, TDP1 cell noCPT 16µM
Cc1ccc(C(O)CN2C3=NCCCN3c3ccccc32)cc1 (stereo not drawn)	HT1080 IDH1KD tx inconclusive, TDP1 cell noCPT inconclusive
CS(=O)(=O)Nc1ccccc1C(=O)NCCSc1ccccc1	none
COCc1cc(CN2CCCC2)c(O)c2ncccc12	TDP1 cell CPT 0.651µM, HT1080 IDH1KD tx 0.631µM, TGFb SMAD3 inh inconclusive, HT1080NT lethal 1.12µM, TDP1 cell noCPT 0.82µM

High-throughput results (PubChem BioAssay)
